# Assay results as given in PubChem BioAssay.
# Where “and” joins values, the source holds several entries; their conditions need not be identical. Identical values can stand only once. Records with an inconclusive call do not appear. Calls of active or inactive are those of the source.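 How the source made its calls, unless noted: active means normalized viability below 100% at a tested concentration; inactive means the rest.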
# How the values were obtained:
# [1] = tested on: Aerobactin synthetase IucA (Klebsiella pneumoniae); assay: IucA aerobactin synthetase inhibitors, biochemical, Tocris library, absorbance (AID 1345561; call rule not given here;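 further: 100% = enzyme without compound and 0% = no enzyme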); details: purified IucA enzyme assay, absorbance (OD) read-out; stronger effect = lower value;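 tested at 8 µM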
# [2] = growth inhibition of DIPG glioma cells, dose response, cell-based, JHH-DIPG-1, MIPE4.0, CellTiter-Glo, qHTS (AID 1347062; cut-off not given, nearly all actives have AC50 up to about 27 µM); details: JHH-DIPG-1 viability, CellTiter-Glo ATP luminescence
# [3] = growth inhibition of DIPG glioma cells, dose response, cell-based, SU-DIPG-IV, MIPE4.0, CellTiter-Glo, qHTS (AID 1347063; cut-off not given, nearly all actives have AC50 up to about 30 µM;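 further: compound exposure lasted 48 hours before the viability readout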); details: SU-DIPG-IV viability, CellTiter-Glo ATP luminescence
# [4] = viability loss in pontine glioma line – cell-based, SU-DIPG-XXV, MIPE5.0, CellTiter-Glo, qHTS, dose response (AID 1347065; cut-off not given, nearly all actives have AC50 up to about 26 µM;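 further: cells exposed to compound for 48 hours before ATP readout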); details: CellTiter-Glo ATP luminescence
# [5] = sensitizers of A549 cells to miR-34 induction, primary screen, imaging, A549 dox-inducible miR-34, nuclei and caspase counts (AID 1347080;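 active means compounds whose cell count with miR-34 switched on is under 0.7 times the count with it off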); details: A549 miR-34 inducible, Hoechst nuclei count, 48 h
# [6] = modifiers of HSF1 nuclear foci, imaging, Selleck Cancer Library (AID 1347162; in the data active means plate-normalised HSF1 focus index below about 0.46); details: human cells, at 10 µM; SSMD: measured here: HSF1 foci SSMD mean; cell count: measured here: cell number; plate-normalised HSF1 focus index: stronger effect = lower value
# [7] = survival rescue of mitochondrial mutant cells in low glucose, primary screen, MELAS cybrids, Rieske KO mouse fibroblasts, CellTiter-Glo (AID 1508586;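 active means mean z-score across replicates of 1.96 or higher in either the MELAS or the Rieske mutant cell line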;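 further: z relative to plate mean and SD of compound and empty wells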)
# [8] = ovarian cancer cell viability with rucaparib, profiling panel, oncology-focused library, rucaparib conditional (AID 1508598); details: patient-derived ovarian cancer cells, CellTiter-Glo viability, 144 h, stronger effect = lower value
# [9] = viability rescue of complex I mutant cybrids, primary screen, cell-based, galactose medium, ATP luminescence (AID 1645843;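 active means z-score of at least 1.8 in each of two replicates, scored against plate mean and spread of sample wells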;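 further: positive z means more ATP and so rescue of galactose-driven cybrid death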); details: complex I mutant cybrid cells, 72 h, stronger effect = higher value
# [10] = growth inhibition of DIPG glioma cells, dose response, cell-based, SU-DIPG-XIII, MIPE4.0, CellTiter-Glo, qHTS (AID 1347061; cut-off not given, nearly all actives have AC50 up to about 37 µM;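 further: cells exposed to compound for 48 hours before readout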); details: SU-DIPG-XIII viability, CellTiter-Glo ATP luminescence
# [11] = SU-DIPG-VI glioma cell viability, MIPE4.0 library, CellTiter-Glo luminescence, qHTS (AID 1347066; cut-off not given, nearly all actives have AC50 up to about 30 µM;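 further: cells exposed to compound for 48 hours before readout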); details: CellTiter-Glo ATP luminescence
# [12] = liver-stage malaria parasite growth inhibition, primary screen, cell-based, HepG2, luciferase luminescence, HepG2 viability (AID 624349; in the data active means parasite load remaining mostly below about 12%, no sharp cut-off; inactive means mostly above about 10%;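 further: 100% = mean of DMSO negative control wells on the same plate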); details: P. berghei liver stage in HepG2, luciferase luminescence, concentration not given here; parasite load remaining: stronger effect = lower value; viability: measured here: HepG2 viability without parasites
# [13] = growth inhibition of DIPG glioma cells, dose response, cell-based, SU-DIPG-XIII, MIPE5.0, CellTiter-Glo, qHTS (AID 1347064; cut-off not given, nearly all actives have AC50 up to about 23 µM;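 further: cells exposed to compound for 48 hours before the viability read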); details: SU-DIPG-XIII viability, CellTiter-Glo ATP luminescence
# [14] = JHH-DIPG-1 glioma cell viability, MIPE5.0 library, CellTiter-Glo luminescence, qHTS (AID 1347067; cut-off not given, nearly all actives have AC50 up to about 26 µM;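 further: cells exposed to compound for 48 hours before readout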); details: JHH-DIPG-1 glioma viability, CellTiter-Glo ATP luminescence
# [15] = SU-DIPG-XXV glioma cell viability, MIPE5.0 library, qHTS (AID 1347068; cut-off not given, nearly all actives have IC50 up to about 30 µM)
# [16] = stronger effect = lower value, cell number ratio, induced over uninduced
# [17] = measured here: relative caspase fold change +Dox/-Dox
# [18] = measured here: total cells with miR-34 induction, stronger effect = lower value
# [19] = measured here: total cells without miR-34 induction
smiles,measurement,setting,value
O=C(O)Cc1cccc(OCCCN(Cc2cccc(C(F)(F)F)c2Cl)CC(c2ccccc2)c2ccccc2)c1,remaining activity,[1],110% (inactive)
same,outcome,[2],inactive
same,AC50,[3],20.9 µM (active)
same,AC50,[4],20.9 µM (active)
same,fold change,[5]; [16],0.882 (inactive) and 1.33 (inactive)
same,fold change,[5]; [17],0.748 and 1.3
same,cell count,[5]; [18],7570 and 3160
same,cell count,[5]; [19],8580 and 2370
same,SSMD,[6],0.414
same,cell count,[6],6290
same,plate-normalised HSF1 focus index,[6],1.02 (inactive)
same,z-score,"[7]; MELAS cybrid survival, CellTiter-Glo 48 h, stronger effect = higher value",-0.168 (inactive)
same,z-score,"[7]; Rieske KO mouse fibroblast survival, CellTiter-Glo 72 h",-0.731
same,viability,"[8]; at 0.000305 µM, OCI-C5x cells, with rucaparib 10 µM, 100% = cells with rucaparib alone",118% (inactive)
same,viability,"[8]; at 0.000305 µM, OCI-C5x cells, without rucaparib",117% (inactive)
same,viability,"[8]; at 0.000305 µM, OCI-P5x cells, with rucaparib 20 µM, 100% = cells with rucaparib alone",107% (inactive)
same,viability,"[8]; at 0.000305 µM, OCI-P5x cells, without rucaparib",111% (inactive)
same,viability,"[8]; at 0.00122 µM, OCI-C5x cells, with rucaparib 10 µM, 100% = cells with rucaparib alone",118% (inactive)
same,viability,"[8]; at 0.00122 µM, OCI-C5x cells, without rucaparib",129% (inactive)
same,viability,"[8]; at 0.00122 µM, OCI-P5x cells, with rucaparib 20 µM, 100% = cells with rucaparib alone",108% (inactive)
same,viability,"[8]; at 0.00122 µM, OCI-P5x cells, without rucaparib",95.8% (active)
same,viability,"[8]; at 0.00488 µM, OCI-C5x cells, with rucaparib 10 µM, 100% = cells with rucaparib alone",115% (inactive)
same,viability,"[8]; at 0.00488 µM, OCI-C5x cells, without rucaparib",125% (inactive)
same,viability,"[8]; at 0.00488 µM, OCI-P5x cells, with rucaparib 20 µM, 100% = cells with rucaparib alone",106% (inactive)
same,viability,"[8]; at 0.00488 µM, OCI-P5x cells, without rucaparib",108% (inactive)
same,viability,"[8]; at 0.0195 µM, OCI-C5x cells, with rucaparib 10 µM, 100% = cells with rucaparib alone",113% (inactive)
same,viability,"[8]; at 0.0195 µM, OCI-C5x cells, without rucaparib",125% (inactive)
same,viability,"[8]; at 0.0195 µM, OCI-P5x cells, with rucaparib 20 µM, 100% = cells with rucaparib alone",101% (inactive)
same,viability,"[8]; at 0.0195 µM, OCI-P5x cells, without rucaparib",105% (inactive)
same,viability,"[8]; at 0.0781 µM, OCI-C5x cells, with rucaparib 10 µM, 100% = cells with rucaparib alone",114% (inactive)
same,viability,"[8]; at 0.0781 µM, OCI-C5x cells, without rucaparib",123% (inactive)
same,viability,"[8]; at 0.0781 µM, OCI-P5x cells, with rucaparib 20 µM, 100% = cells with rucaparib alone",109% (inactive)
same,viability,"[8]; at 0.0781 µM, OCI-P5x cells, without rucaparib",103% (inactive)
same,viability,"[8]; at 0.313 µM, OCI-C5x cells, with rucaparib 10 µM, 100% = cells with rucaparib alone",114% (inactive)
same,viability,"[8]; at 0.313 µM, OCI-C5x cells, without rucaparib",119% (inactive)
same,viability,"[8]; at 0.313 µM, OCI-P5x cells, with rucaparib 20 µM, 100% = cells with rucaparib alone",93.8% (active)
same,viability,"[8]; at 0.313 µM, OCI-P5x cells, without rucaparib",96.5% (active)
same,viability,"[8]; at 1.25 µM, OCI-C5x cells, with rucaparib 10 µM, 100% = cells with rucaparib alone",111% (inactive)
same,viability,"[8]; at 1.25 µM, OCI-C5x cells, without rucaparib",114% (inactive)
same,viability,"[8]; at 1.25 µM, OCI-P5x cells, with rucaparib 20 µM, 100% = cells with rucaparib alone",96.5% (active)
same,viability,"[8]; at 1.25 µM, OCI-P5x cells, without rucaparib",92.3% (active)
same,viability,"[8]; at 5 µM, OCI-C5x cells, with rucaparib 10 µM, 100% = cells with rucaparib alone",92.1% (active)
same,viability,"[8]; at 5 µM, OCI-C5x cells, without rucaparib",100% (inactive)
same,viability,"[8]; at 5 µM, OCI-P5x cells, with rucaparib 20 µM, 100% = cells with rucaparib alone",43.4% (active)
same,viability,"[8]; at 5 µM, OCI-P5x cells, without rucaparib",87.5% (active)
same,z-score,[9],-0.7 (inactive)
O=C(/C=C/c1c(C(=O)O)[nH]c2cc(Cl)cc(Cl)c12)Nc1ccccc1,remaining activity,[1],87.2% (inactive)
same,outcome,[10],inactive
same,outcome,[2],inactive
same,outcome,[3],inactive
same,outcome,[11],inactive
same,fold change,[5]; [16],0.942 (inactive)
same,fold change,[5]; [17],1.32
same,cell count,[5]; [18],8890
same,cell count,[5]; [19],9440
same,z-score,[9],4.95 (active)
NC(=O)c1ccc(-c2nc(-c3ccc4c(c3)OCCO4)c(-c3ccccn3)[nH]2)cc1,parasite load remaining,[12],23.5% (inactive)
same,viability,[12],94.8%
same,remaining activity,[1],105% (inactive)
same,outcome,[2],inactive
same,AC50,[13],13.2 µM (active)
same,outcome,[11],inactive
same,AC50,[14],20.9 µM (active)
same,outcome,[15],inactive
same,fold change,[5]; [16],0.947 (inactive) and 0.907 (inactive)
same,fold change,[5]; [17],1.17 and 1.19
same,cell count,[5]; [18],6010 and 7770
same,cell count,[5]; [19],6350 and 8570
same,SSMD,[6],3.6
same,cell count,[6],7030
same,plate-normalised HSF1 focus index,[6],1.22 (inactive)
same,z-score,[9],-0.34 (inactive)
